Our source for the log2 fold change values is the supplement of paper PMC10849652.

Of roughly 8,800 targets only a part is listed; those with a hit were picked by preference. About 0.5% of all pairs of compound and target were hits.

Sequence of UniProt Q8TEB9 (Q8TEB9 whole entry, looked up): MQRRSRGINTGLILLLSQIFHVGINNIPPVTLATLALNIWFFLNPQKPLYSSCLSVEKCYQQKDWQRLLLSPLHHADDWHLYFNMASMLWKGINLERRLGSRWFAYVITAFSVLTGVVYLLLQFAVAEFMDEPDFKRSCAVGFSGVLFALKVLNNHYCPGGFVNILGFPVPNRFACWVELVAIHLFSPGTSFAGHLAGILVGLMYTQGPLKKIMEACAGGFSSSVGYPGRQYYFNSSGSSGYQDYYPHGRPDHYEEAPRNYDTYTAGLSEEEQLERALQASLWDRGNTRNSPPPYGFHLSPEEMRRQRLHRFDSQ
Sequence of UniProt Q9BXT8 (Q9BXT8 whole entry, looked up): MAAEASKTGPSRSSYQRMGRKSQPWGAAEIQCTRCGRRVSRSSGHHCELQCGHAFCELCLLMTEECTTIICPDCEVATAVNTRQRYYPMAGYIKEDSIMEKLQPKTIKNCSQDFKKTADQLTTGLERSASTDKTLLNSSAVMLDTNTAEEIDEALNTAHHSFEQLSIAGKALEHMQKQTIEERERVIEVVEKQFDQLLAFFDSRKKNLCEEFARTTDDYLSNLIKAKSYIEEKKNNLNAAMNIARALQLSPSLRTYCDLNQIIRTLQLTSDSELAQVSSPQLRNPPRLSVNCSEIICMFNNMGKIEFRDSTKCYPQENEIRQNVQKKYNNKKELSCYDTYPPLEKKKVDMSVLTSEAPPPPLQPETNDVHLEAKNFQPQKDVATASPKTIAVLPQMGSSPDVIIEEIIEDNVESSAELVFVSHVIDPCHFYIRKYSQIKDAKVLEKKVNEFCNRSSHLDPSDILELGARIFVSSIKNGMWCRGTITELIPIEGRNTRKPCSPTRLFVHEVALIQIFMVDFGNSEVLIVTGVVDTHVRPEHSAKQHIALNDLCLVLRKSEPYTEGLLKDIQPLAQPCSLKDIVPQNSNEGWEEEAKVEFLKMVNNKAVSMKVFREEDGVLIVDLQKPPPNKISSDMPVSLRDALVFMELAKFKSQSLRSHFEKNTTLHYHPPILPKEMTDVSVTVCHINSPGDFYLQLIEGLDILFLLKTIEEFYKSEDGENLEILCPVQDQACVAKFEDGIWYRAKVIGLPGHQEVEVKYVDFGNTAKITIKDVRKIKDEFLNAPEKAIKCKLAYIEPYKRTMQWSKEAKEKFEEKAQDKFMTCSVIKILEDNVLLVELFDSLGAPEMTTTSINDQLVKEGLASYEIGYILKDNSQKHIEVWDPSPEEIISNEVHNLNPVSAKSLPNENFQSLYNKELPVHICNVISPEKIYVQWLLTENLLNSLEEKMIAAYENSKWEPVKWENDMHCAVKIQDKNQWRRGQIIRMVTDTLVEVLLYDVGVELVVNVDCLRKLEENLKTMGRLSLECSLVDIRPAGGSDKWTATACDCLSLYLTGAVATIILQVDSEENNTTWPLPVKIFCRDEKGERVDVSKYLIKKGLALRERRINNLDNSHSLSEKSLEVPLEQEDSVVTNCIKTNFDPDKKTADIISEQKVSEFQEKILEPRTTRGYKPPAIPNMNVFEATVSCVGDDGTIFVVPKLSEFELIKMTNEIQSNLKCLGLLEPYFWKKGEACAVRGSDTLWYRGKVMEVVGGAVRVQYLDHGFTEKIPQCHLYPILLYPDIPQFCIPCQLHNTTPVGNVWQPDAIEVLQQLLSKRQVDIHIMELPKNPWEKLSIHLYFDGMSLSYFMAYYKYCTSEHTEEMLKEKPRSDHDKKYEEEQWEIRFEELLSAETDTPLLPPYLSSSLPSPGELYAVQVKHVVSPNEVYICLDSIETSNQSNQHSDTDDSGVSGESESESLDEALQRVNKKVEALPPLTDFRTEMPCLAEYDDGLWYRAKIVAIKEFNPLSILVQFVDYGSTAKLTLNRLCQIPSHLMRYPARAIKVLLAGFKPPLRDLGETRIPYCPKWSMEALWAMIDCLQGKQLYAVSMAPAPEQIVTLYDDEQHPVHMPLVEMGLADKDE
Sequence of UniProt Q9UPW6 (Q9UPW6 whole entry, looked up): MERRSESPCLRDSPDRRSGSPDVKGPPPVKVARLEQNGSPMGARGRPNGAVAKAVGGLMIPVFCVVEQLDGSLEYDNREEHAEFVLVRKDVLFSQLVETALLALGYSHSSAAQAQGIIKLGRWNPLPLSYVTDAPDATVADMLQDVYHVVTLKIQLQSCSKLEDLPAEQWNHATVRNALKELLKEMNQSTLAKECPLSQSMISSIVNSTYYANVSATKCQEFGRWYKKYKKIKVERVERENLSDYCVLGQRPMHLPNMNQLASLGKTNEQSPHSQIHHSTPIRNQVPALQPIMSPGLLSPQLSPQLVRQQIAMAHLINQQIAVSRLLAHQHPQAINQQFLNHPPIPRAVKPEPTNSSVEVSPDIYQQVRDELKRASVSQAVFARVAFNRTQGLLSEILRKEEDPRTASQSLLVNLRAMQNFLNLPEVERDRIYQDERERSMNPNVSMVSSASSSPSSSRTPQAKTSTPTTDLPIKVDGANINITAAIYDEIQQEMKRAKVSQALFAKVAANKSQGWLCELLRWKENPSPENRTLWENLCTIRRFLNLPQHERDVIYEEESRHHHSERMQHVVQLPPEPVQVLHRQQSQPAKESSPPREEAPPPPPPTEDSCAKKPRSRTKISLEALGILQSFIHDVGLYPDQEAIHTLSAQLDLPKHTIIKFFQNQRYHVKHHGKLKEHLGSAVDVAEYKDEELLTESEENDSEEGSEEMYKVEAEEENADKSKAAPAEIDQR
Sequence of UniProt O75446 (O75446 whole entry, looked up): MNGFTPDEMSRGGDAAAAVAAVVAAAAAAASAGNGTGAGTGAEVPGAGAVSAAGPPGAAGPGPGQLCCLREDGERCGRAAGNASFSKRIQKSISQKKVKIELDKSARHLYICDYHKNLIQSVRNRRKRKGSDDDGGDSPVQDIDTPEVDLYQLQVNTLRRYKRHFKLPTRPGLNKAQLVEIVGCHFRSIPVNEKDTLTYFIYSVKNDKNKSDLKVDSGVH
Sequence of UniProt Q92698 (Q92698 whole entry, looked up): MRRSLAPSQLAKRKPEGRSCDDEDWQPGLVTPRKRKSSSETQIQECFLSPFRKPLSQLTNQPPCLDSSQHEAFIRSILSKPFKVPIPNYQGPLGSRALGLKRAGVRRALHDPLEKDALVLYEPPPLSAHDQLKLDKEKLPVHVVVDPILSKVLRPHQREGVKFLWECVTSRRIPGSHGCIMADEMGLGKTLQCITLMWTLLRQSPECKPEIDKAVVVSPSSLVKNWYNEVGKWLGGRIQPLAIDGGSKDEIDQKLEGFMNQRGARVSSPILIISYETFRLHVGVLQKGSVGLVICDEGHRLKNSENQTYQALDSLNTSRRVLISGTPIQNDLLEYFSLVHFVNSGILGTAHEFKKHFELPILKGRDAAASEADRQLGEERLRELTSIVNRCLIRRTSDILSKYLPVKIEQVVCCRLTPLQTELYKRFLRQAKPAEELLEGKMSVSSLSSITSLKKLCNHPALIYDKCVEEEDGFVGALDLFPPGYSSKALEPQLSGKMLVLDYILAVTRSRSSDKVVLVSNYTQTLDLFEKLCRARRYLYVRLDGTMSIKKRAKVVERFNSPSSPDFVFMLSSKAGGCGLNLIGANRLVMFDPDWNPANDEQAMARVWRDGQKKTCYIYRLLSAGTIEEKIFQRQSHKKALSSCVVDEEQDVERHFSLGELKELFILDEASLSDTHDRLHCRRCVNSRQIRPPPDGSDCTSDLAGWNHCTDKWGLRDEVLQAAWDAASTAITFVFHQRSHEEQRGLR
Sequence of UniProt Q8TC12 (Q8TC12 whole entry, looked up): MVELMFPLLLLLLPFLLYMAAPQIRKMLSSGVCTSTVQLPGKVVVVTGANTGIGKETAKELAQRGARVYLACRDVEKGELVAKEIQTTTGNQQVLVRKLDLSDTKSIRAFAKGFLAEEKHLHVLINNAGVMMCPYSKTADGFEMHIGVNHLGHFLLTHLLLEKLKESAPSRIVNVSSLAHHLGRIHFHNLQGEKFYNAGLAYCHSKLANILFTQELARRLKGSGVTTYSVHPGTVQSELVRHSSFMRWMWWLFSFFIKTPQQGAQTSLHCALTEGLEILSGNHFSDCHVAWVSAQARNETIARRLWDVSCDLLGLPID
Sequence of UniProt Q7L0Q8 (Q7L0Q8 whole entry, looked up): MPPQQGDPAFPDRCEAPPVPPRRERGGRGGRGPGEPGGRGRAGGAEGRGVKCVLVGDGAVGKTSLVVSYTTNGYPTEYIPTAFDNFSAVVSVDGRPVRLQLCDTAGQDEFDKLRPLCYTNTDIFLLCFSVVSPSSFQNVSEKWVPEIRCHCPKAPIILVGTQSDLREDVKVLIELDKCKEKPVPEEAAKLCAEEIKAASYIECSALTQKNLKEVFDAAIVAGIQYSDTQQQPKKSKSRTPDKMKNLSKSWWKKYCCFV
Sequence of UniProt P51812 (P51812 whole entry, looked up): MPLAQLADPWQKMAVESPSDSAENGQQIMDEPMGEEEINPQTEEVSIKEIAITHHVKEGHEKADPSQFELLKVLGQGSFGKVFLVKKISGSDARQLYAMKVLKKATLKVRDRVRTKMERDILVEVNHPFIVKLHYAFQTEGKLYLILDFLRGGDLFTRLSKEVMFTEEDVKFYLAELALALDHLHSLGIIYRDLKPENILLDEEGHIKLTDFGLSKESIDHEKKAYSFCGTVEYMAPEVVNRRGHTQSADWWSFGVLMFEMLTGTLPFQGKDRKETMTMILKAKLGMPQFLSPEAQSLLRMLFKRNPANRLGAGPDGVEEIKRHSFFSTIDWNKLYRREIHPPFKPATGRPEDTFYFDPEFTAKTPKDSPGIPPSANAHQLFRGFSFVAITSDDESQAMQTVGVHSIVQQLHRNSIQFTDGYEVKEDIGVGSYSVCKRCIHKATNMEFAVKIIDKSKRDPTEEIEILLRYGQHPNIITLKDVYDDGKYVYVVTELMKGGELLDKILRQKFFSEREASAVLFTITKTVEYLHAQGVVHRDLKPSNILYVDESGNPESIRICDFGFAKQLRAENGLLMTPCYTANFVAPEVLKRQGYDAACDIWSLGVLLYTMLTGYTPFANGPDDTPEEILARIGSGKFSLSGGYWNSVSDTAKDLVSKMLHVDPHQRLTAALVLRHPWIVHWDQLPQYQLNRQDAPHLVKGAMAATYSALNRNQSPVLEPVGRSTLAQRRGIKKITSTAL

Compound in one assay: C1CN(CCC1(CC2=CC=C(C=C2)Cl)N)C3=NC=NC4=C3C=CN4
In words: log2 fold change, soluble protein after heating vs DMSO (PISA); higher = thermal stabilisation; K562 lysate, 10 uM; active = over 0.2 and 3.5 SD of the protein, either way, in both replicates (recomputed). The method in brief: (§1)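 To prepare the extract, K562 pellets were dounce-homogenised in PBS pH 7.4 with 1 mM MgCl2, giving crude material at 1 mg/mL protein. This was treated with 10 μM compound for 30 min, then heated in aliquots for 3 min over 48°C-58°C before pooling and addition of NP-40 to 0.5% at 4°C. Centrifugation at 21,000xg for 90 min left soluble protein in the supernatant, which TMTpro 16plex LC-MS/MS quantified with equalised channel sums. Results are log-two fold changes in thermal stability compared with solvent controls, from duplicates.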
Regarding RDH11 (UniProt Q8TC12), the log2 fold change is 0.063 (inactive).
Same read-out and setting: next, RHOU (UniProt Q7L0Q8): 0.03 (inactive); RYR1 (UniProt P21817): -0.057 (inactive); RNF2 (UniProt Q99496): -0.037 (inactive).
Same read-out and setting: the value for SAP30 (UniProt O75446) was 0.067 (inactive); that for RPS6KA3 (UniProt P51812) was -0.043 (inactive); that for RUFY2 isoform 1 (UniProt Q8WXA3) was 0.041 (inactive).
As to SCNM1 (UniProt Q9BWG6), the log2 fold change is -0.158 (inactive).
Same read-out and setting: next, RMI2 (UniProt Q96E14): 0.117 (inactive); SEMA4G isoform 2 (UniProt Q9NTN9): -0.112 (inactive).
The same measure, in the same setting: the value for QSER1, A0A3B3IRW6 was -0.046 (inactive); that for S100A6 (UniProt P06703) was 0.151 (inactive).
Consider RALGAPB isoform 3 (UniProt Q86X10), for which the log2 fold change is 0 (inactive).
The same measure, in the same setting: the value for SERAC1 (UniProt Q96JX3) was 0.056 (inactive).
Same read-out and setting: next, RNF17 (UniProt Q9BXT8): 0.033 (inactive); SATB2 (UniProt Q9UPW6): 0.009 (inactive); RPS6KA5 (UniProt O75582): -0.11 (inactive).
RAD17 (UniProt O75943): the log2 fold change was 0.019 (inactive).
As to RHBDD1 (UniProt Q8TEB9), the log2 fold change was 0.159 (inactive).

Compound in a further assay: C1COCCN1CCN2C3=CC=CC=C3N=C2NC(=O)C4=CC(=CC=C4)[N+](=O)[O-] [IRAK-1-4 Inhibitor I]
The assay is described as above. The method in brief:
as §1
For RXRA (UniProt P19793), the log2 fold change is 0.113 (inactive).
On the same count and under the same terms, next, RDH11 (UniProt Q8TC12): 0.012 (inactive); SEC16A isoform 2 (UniProt O15027): -0.053 (inactive); RHOU (UniProt Q7L0Q8): -0.089 (inactive).
Same read-out and setting: next, RYR1 (UniProt P21817): -0.003 (inactive); RNF2 (UniProt Q99496): -0.039 (inactive); RAD54L (UniProt Q92698): 0.02 (inactive).
On the same count and under the same terms, the value for RPS6KA3 (UniProt P51812) was -0.019 (inactive); that for RNPC3 (UniProt Q96LT9) was 0.076 (inactive); that for RUFY2 isoform 1 (UniProt Q8WXA3) was 0.05 (inactive).
For the target ROBO2 isoform 3 (UniProt Q9HCK4), the log2 fold change is -0.062 (inactive).
On the same count and under the same terms, the value for SCNM1 (UniProt Q9BWG6) was -0.021 (inactive); that for RMI2 (UniProt Q96E14) was 0.054 (inactive).
On the same count and under the same terms, the value for SEC16A isoform 3 (UniProt O15027) was 0.123 (inactive).
The same measure, in the same setting: the value for QSER1, A0A3B3IRW6 was -0.014 (inactive).
On to S100A6 (UniProt P06703), for which the log2 fold change was -0.209 (inactive).
The same measure, in the same setting: the value for RNF17 (UniProt Q9BXT8) was 0.055 (inactive); that for SATB2 (UniProt Q9UPW6) was 0.027 (inactive); that for RPS6KA5 (UniProt O75582) was 0.014 (inactive).
As to RAD17 (UniProt O75943), the log2 fold change is 0.021 (inactive).

Compound in another assay: C=CC(=O)N1CCC[C@@H](n2nc(-c3ccc(Oc4ccccc4)cc3)c3c(N)ncnc32)C1 [ibrutinib]
Described as above. The method in brief:
as §1
On to SELENOK (UniProt Q9Y6D0), for which the log2 fold change was 0.05 (inactive).
For the target RYR1 (UniProt P21817), the log2 fold change was 0.091 (inactive).
On the same count and under the same terms, the value for RAD54L (UniProt Q92698) was -0.081 (inactive).
Turning to SAP30 (UniProt O75446), the log2 fold change is 0.058 (inactive).
Still for that read-out and setting: the value for RPS6KA3 (UniProt P51812) was -0.04 (inactive).
On the same count and under the same terms, next, RUFY2 isoform 1 (UniProt Q8WXA3): 0.068 (inactive); RNF24 isoform 2 (UniProt Q9Y225): -0.051 (inactive); RNF170 (UniProt Q96K19): -0.006 (inactive).
The same measure, in the same setting: next, RALGAPB isoform 3 (UniProt Q86X10): 0.106 (inactive); SERAC1 (UniProt Q96JX3): 0.066 (inactive); RNF17 (UniProt Q9BXT8): -0.098 (inactive).
Turning to RAD17 (UniProt O75943), the log2 fold change is 0.023 (inactive).
Still for that read-out and setting: the value for RLIM (UniProt Q9NVW2) was 0.014 (inactive); that for RHBDD1 (UniProt Q8TEB9) was -0.059 (inactive).

Compound in another assay: CC(=O)c1cnc2ccc(-c3cc(Cl)c(O)c(Cl)c3)nc2c1N[C@H]1CC[C@H](CN(C)C)CC1
Described as above. The method in brief:
as §1
RXRA (UniProt P19793): the log2 fold change is -0.028 (inactive).
With SELENOK (UniProt Q9Y6D0), the log2 fold change is -0.134 (inactive).
The same measure, in the same setting: the value for RDH11 (UniProt Q8TC12) was -0.021 (inactive); that for RHOU (UniProt Q7L0Q8) was -0.007 (inactive); that for RYR1 (UniProt P21817) was 0.008 (inactive).
On the same count and under the same terms, next, RAD54L (UniProt Q92698): 0.035 (inactive).
On the same count and under the same terms, next, SAP30 (UniProt O75446): 0.033 (inactive); RPS6KA3 (UniProt P51812): 0.56 (active).
On to RNPC3 (UniProt Q96LT9), for which the log2 fold change was 0.017 (inactive).
On the same count and under the same terms, next, ROBO2 isoform 3 (UniProt Q9HCK4): -0.015 (inactive); SCNM1 (UniProt Q9BWG6): -0.026 (inactive); RNF170 (UniProt Q96K19): 0.107 (inactive).
The same measure, in the same setting: next, QSER1, A0A3B3IRW6: -0.047 (inactive); S100A6 (UniProt P06703): -0.082 (inactive).
For RNF17 (UniProt Q9BXT8), the log2 fold change is 0.035 (inactive).
Regarding SATB2 (UniProt Q9UPW6), the log2 fold change was -0.005 (inactive).
Still for that read-out and setting: the value for RPS6KA5 (UniProt O75582) was 0.173 (inactive); that for RBM45 (UniProt Q8IUH3) was -0.077 (inactive).
For RNASEH2B, A0A1B0GUE7, the log2 fold change is -0.017 (inactive).
For RHBDD1 (UniProt Q8TEB9), the log2 fold change was -0.518 (active).
